In PubChem BioAssay (EPA / NIEHS):
“And” between values parts separate entries of the source, which are not always exact repeats. Identical values can stand only once. The source made the active and inactive calls. How the source made its calls: active means hit-call score of the fitted dose curve at least 0.9, where 1 is the maximum; inactive means score below 0.9.

read-out: Interleukin-8 (IL8), CXCL8 (gene 3576); assay: BSK_KF3CT_IL8: BioMAP Diversity Plus: KF3CT Assay for Interleukin-8 (IL8) Biomarker Activity (AID 2284254); settings: primary human keratinocytes with fibroblasts
Method: BSK_KF3CT is a cell-based, multiplexed-readout assay that uses keratinocytes and foreskin fibroblasts, a human skin primary cell co-culture, with measurements taken at 24 hours after chemical dosing in a 96-well plate.BSK_KF3CT_IL8 is an assay component measured in the BSK_KF3CT assay. It measures IL-8 antibody related to regulation of gene expression using ELISA technology.Data from the assay component BSK_KF3CT_IL8 was analyzed at the endpoint, BSK_KF3CT_IL8, in the positive analysis fitting direction relative to DMSO as the negative control and baseline of activity. Using a type of binding reporter, gain or loss-of-signal activity can be used to understand protein changes. To generalize the intended target to other relatable targets, this assay endpoint is annotated to the 'cytokine' intended target family, where the subfamily is 'interleukins'.
The levels of cell surface (or secreted, indicated by the prefix "s") biomarker endpoints were measured by ELISA. Overt cytotoxicity to cells in confluent adherent cultures (all systems other than the BT system) was assessed by measuring total protein levels using sulforhodamine B (SRB) staining in parallel cultures at the time of biomarker measurements, indicated as SRB endpoints. For proliferation assays for adherent cell types, individual cell types are cultured at sub-confluence and relative cell numbers quantified by SRB staining at time points optimized for each system (48 h: 3C and CASM3C systems; 72 h: BT and HDF3CGF systems; 96 h: SAg system). SRB was performed by staining cells with 0.1% SRB after fixation with 10% TCA and reading wells at 560 nm.Viability and proliferation of PBMC (T cells) was quantified by Alamar Blue reduction for the SAg and BT systems. For PBMC viability (referred to as PBMC Cytotoxicity within the assay endpoint names), cells were plated (75,000/well in a 96-well plate) and then chemical samples added for 1 h before addition of activators, SEB and TSST-1 (20 ng/mL final concentration each). Cells were incubated for 90 h. Then, Alamar Blue (20 uL/well) (Invitrogen, Cat DAL1100) was added for 6 h, and the plates were read with a fluorescence microplate reader at 546/580 nm (excitation/emission). For PBMC proliferation, cells were plated and activated as above but incubated for only 16 h prior to addition of Alamar Blue. Plates were read after 6 h.

Structure (SMILES) | outcome | AC50
CCCCC(CC)COC(=O)C=Cc1ccc(OC)cc1 (configuration not stated) | inactive | 
CCC[Si](OC(C)=O)(OC(C)=O)OC(C)=O | inactive | 
CC[N+](CC)(CC(=O)Nc1c(C)cccc1C)Cc1ccccc1 (tested in a mixture with another compound) | inactive | 
COc1ccccc1Oc1c(NS(=O)(=O)c2ccc(C(C)(C)C)cc2)nc(-c2ncccn2)nc1OCCO | inactive | 
C1CN(CCOCCN2CCOCC2)CCO1 | inactive | 
CC(C)C1OCCN1CCOC(=O)NCCCCCCNC(=O)OCCN1CCOC1C(C)C (configuration not stated) | inactive | 
COc1cc(CNC(=O)CCCC/C=C/C(C)C)ccc1O | inactive | 
COc1ccc(C(=O)c2ccccc2O)c(O)c1 | inactive | 
Cc1c(C(N)=O)cc([N+](=O)[O-])cc1[N+](=O)[O-] | inactive | 
CN(C)Cc1cc(C(C)(C)C)c(O)c(C(C)(C)C)c1 | inactive | 
O=[N+]([O-])c1cc(S(=O)(=O)Nc2ccccc2)ccc1Nc1ccccc1 |  | 15.3 µM (active) and 10.8 µM (active)
OC(C(F)(F)F)(C(F)(F)F)C(O)(C(F)(F)F)C(F)(F)F | inactive | 
